Our source for the growth inhibition values is PubChem BioAssay (NCI).

Experiment [1] is described as follows: NCI Yeast Anticancer Drug Screen. Data for the rad50 strain (AID 155).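 Note: 0% = growth of vehicle-only cultures of the same strain.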 Conditions: S. cerevisiae rad50 strain growth inhibition, hits give high values. The gist of the method:
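Cells are treated with compound, grown, and their growth is then scored against vehicle-only cultures of the same repair-deficient yeast strain.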

Experiment [2] is described as follows: NCI Yeast Anticancer Drug Screen. Data for the mec2-1 strain (AID 157). The following applies: S. cerevisiae mec2-1 strain, hits give high values. The gist of the method:
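Mutant yeast (mec2-1) grown with compound; growth inhibition relative to vehicle control reported.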

Experiment [3] is described as follows: NCI Yeast Anticancer Drug Screen. Data for the sgs1 mgt1 strain (AID 161).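 Note: 0% = growth of cultures given vehicle only.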 The following applies: S. cerevisiae sgs1 mgt1 strain, hits give high values. The gist of the method: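 Growth of a repair-deficient yeast mutant was monitored after compound treatment and expressed as inhibition relative to vehicle-treated cultures.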
Experiment [4] can be described thus: NCI Yeast Anticancer Drug Screen. Data for the cln2 rad14 strain (AID 165).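 Note: 0% = growth equal to vehicle treated cultures.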 Conditions: S. cerevisiae cln2 rad14 strain, hits give high values. The essentials: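 Readout is yeast growth inhibition versus vehicle-treated controls, using a strain with cln2 and rad14 alterations exposed to compound.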
The nature of experiment [5]: NCI Yeast Anticancer Drug Screen. Data for the bub3 strain (AID 167). The following applies: S. cerevisiae bub3 mutant strain, hits give high values. The gist of the method:
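Part of a panel of yeast mutants defective in DNA damage repair or cell cycle regulation. Each strain is grown with compound, and inhibition is calculated relative to solvent-treated cultures.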

Experiment [6] can be described thus: NCI Yeast Anticancer Drug Screen. Data for the mlh1 rad18 strain (AID 175). The following applies: S. cerevisiae mlh1 rad18 strain growth inhibition, hits give high values. The gist of the method:
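Genetically defined yeast (DNA repair-deficient) exposed to compounds; growth inhibition determined relative to vehicle.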

Where [7] appears, read: at 5.0 µM (retest, dose inferred, filed as 0.5).
Setting [8] is: at 50.0 µM (retest, dose inferred, filed as 5.0).

Structures are written as SMILES. This is part of a sample that, as a whole, favours compounds with a hit. Of some 79,000 tested, about 15% had one in any assay. A number with no mark means an inactive call. Calls of active or inactive are those of the source. Cut-off read from the data, not from the text of the source: active = growth inhibition above about 70%; inactive = the rest.

In the case of `C/C(=N\NC(=S)Nc1ccc(S(N)(=O)=O)cc1)c1ccccn1`, the growth inhibition in experiment [1] (setting [7]) was 33%; in experiment [1] (setting [8]) it was 64%; in experiment [1] (at 50.0 µM) it was 63.5%; in experiment [2] (setting [7]), 25%; in experiment [2] (setting [8]), 65%; in experiment [2] (at 50.0 µM) it was 42.8%. Moreover, the growth inhibition in experiment [3] (setting [7]) is 34%; in experiment [3] (setting [8]), 84% (active); in experiment [3] (at 50.0 µM), 28.9%; in experiment [4] (setting [7]), 20%; in experiment [4] (setting [8]), 67%; in experiment [4] (at 50.0 µM), 24.5%. Moreover, the growth inhibition was 41% in experiment [5] (setting [7]); 84% (active) in experiment [5] (setting [8]); 37.6% in experiment [5] (at 50.0 µM); 39% in experiment [6] (setting [7]); 70% (active) in experiment [6] (setting [8]); 64% in experiment [6] (at 50.0 µM).

As for `CC1(c2ccc(F)cc2)OC(=O)c2c1ccc1ccccc21` (stereo not given), the growth inhibition in experiment [1] (setting [7]) was -7%; in experiment [1] (setting [8]) it was 68%; in experiment [1] (at 50.0 µM), 56.2%; in experiment [2] (setting [7]), -5%; in experiment [2] (setting [8]), 78% (active); in experiment [2] (at 50.0 µM), 42.8%. For the same molecule, the growth inhibition in experiment [3] (setting [7]) is 0%; in experiment [3] (setting [8]), 81% (active); in experiment [3] (at 50.0 µM), 56.5%; in experiment [4] (setting [7]), -15%; in experiment [4] (setting [8]), 70% (active); in experiment [4] (at 50.0 µM), -2.35%. For the same molecule, the growth inhibition is -6% in experiment [5] (setting [7]); 88% (active) in experiment [5] (setting [8]); 72.6% (active) in experiment [5] (at 50.0 µM); -9% in experiment [6] (setting [7]); 84% (active) in experiment [6] (setting [8]); 29.5% in experiment [6] (at 50.0 µM).

Turning to `CCCCCCCCCCCCCCCCSC(=NC)NC`, the growth inhibition was 89% (active) in experiment [1] (setting [7]); 99% (active) in experiment [1] (setting [8]); 99.4% (active) in experiment [1] (at 50.0 µM); 98% (active) in experiment [2] (setting [7]); 99% (active) in experiment [2] (setting [8]); 99.2% (active) in experiment [2] (at 50.0 µM). In addition, the growth inhibition in experiment [3] (setting [7]) is 98% (active); in experiment [3] (setting [8]), 100% (active); in experiment [3] (at 50.0 µM), 99.3% (active); in experiment [4] (setting [7]), 25%; in experiment [4] (setting [8]) it was 99% (active); in experiment [4] (at 50.0 µM), 98.2% (active). Also, the growth inhibition in experiment [5] (setting [7]) was 84% (active); in experiment [5] (setting [8]) it was 99% (active); in experiment [5] (at 50.0 µM), 99.1% (active); in experiment [6] (setting [7]), 67%; in experiment [6] (setting [8]) it was 98% (active); in experiment [6] (at 50.0 µM), 98.7% (active).

Take `O=Cc1c(O)ccc2ccccc12`: the growth inhibition in experiment [1] (setting [7]) is 12%; in experiment [1] (setting [8]), 99% (active); in experiment [1] (at 50.0 µM), 99.2% (active); in experiment [2] (setting [7]), 8%; in experiment [2] (setting [8]) it was 98% (active); in experiment [2] (at 50.0 µM), 99.4% (active). Further, the growth inhibition in experiment [3] (setting [7]) was 11%; in experiment [3] (setting [8]), 99% (active); in experiment [3] (at 50.0 µM) it was 99.2% (active); in experiment [4] (setting [7]), 6%; in experiment [4] (setting [8]) it was 99% (active); in experiment [4] (at 50.0 µM), 99% (active). Also, the growth inhibition is 2% in experiment [5] (setting [7]); 98% (active) in experiment [5] (setting [8]); 99.5% (active) in experiment [5] (at 50.0 µM); 17% in experiment [6] (setting [7]); 98% (active) in experiment [6] (setting [8]); 99.2% (active) in experiment [6] (at 50.0 µM).

Regarding `Oc1ccccc1C1C=C(c2ccccc2)NC(N2CCCCC2)=C1c1nc2ccccc2[nH]1` (stereo not given), the growth inhibition is -9% in experiment [1] (setting [7]); -11% in experiment [1] (setting [8]); 18.1% in experiment [1] (at 50.0 µM); -9% in experiment [2] (setting [7]); -13% in experiment [2] (setting [8]); -5.15% in experiment [2] (at 50.0 µM). Also, the growth inhibition in experiment [3] (setting [7]) was -9%; in experiment [3] (setting [8]), -10%; in experiment [3] (at 50.0 µM), 5.05%; in experiment [4] (setting [7]) it was -22%; in experiment [4] (setting [8]) it was -14%; in experiment [4] (at 50.0 µM), 40%. For the same molecule, the growth inhibition in experiment [5] (setting [7]) is -13%; in experiment [5] (setting [8]), 6%; in experiment [5] (at 50.0 µM), 29.4%; in experiment [6] (setting [7]), 2%; in experiment [6] (setting [8]), -2%; in experiment [6] (at 50.0 µM), 9.4%.

As for `O=P(O)(O)Oc1c(O)c2ccccc2c2ccccc12`, the growth inhibition in experiment [1] (setting [7]) was 14%; in experiment [1] (setting [8]), 73% (active); in experiment [1] (at 50.0 µM) it was 91.4% (active); in experiment [2] (setting [7]) it was 22%; in experiment [2] (setting [8]) it was 95% (active); in experiment [2] (at 50.0 µM), 94.8% (active). Also, the growth inhibition in experiment [3] (setting [7]) is 17%; in experiment [3] (setting [8]) it was 85% (active); in experiment [3] (at 50.0 µM), 97.5% (active); in experiment [4] (setting [7]), 5%; in experiment [4] (setting [8]), 97% (active); in experiment [4] (at 50.0 µM) it was 97% (active). For the same molecule, the growth inhibition was 25% in experiment [5] (setting [7]); 92% (active) in experiment [5] (setting [8]); 99.6% (active) in experiment [5] (at 50.0 µM); 17% in experiment [6] (setting [7]); 94% (active) in experiment [6] (setting [8]); 99.3% (active) in experiment [6] (at 50.0 µM).

As for `O/N=C(/Cc1ccccc1)c1ccc2c(c1)OCO2`, the growth inhibition was -4% in experiment [1] (setting [7]); 6% in experiment [1] (setting [8]); -9.8% in experiment [1] (at 50.0 µM); -14% in experiment [2] (setting [7]); -11% in experiment [2] (setting [8]); 4.9% in experiment [2] (at 50.0 µM). Besides, the growth inhibition in experiment [3] (setting [7]) is -18%; in experiment [3] (setting [8]), 3%; in experiment [3] (at 50.0 µM), -2.4%; in experiment [4] (setting [7]), -6%; in experiment [4] (setting [8]), 17%; in experiment [4] (at 50.0 µM), 8.6%. Also, the growth inhibition in experiment [5] (setting [7]) was 6%; in experiment [5] (setting [8]), 29%; in experiment [5] (at 50.0 µM) it was 15.1%; in experiment [6] (setting [7]) it was -19%; in experiment [6] (setting [8]), 10%; in experiment [6] (at 50.0 µM), 2.95%.

Consider `COc1cc(C2C=C(c3ccccc3)Oc3cc4c(cc32)OCO4)cc(OC)c1OC` (stereo not given), for which the growth inhibition is 8% in experiment [1] (setting [7]); 21% in experiment [1] (setting [8]); -30.1% in experiment [1] (at 50.0 µM); -11% in experiment [2] (setting [7]); 16% in experiment [2] (setting [8]); -39.9% in experiment [2] (at 50.0 µM). Moreover, the growth inhibition is -13% in experiment [3] (setting [7]); 25% in experiment [3] (setting [8]); -7.8% in experiment [3] (at 50.0 µM); -10% in experiment [4] (setting [7]); 27% in experiment [4] (setting [8]); -5.3% in experiment [4] (at 50.0 µM). Moreover, the growth inhibition in experiment [5] (setting [7]) is -33%; in experiment [5] (setting [8]), 38%; in experiment [5] (at 50.0 µM), 11.9%; in experiment [6] (setting [7]) it was 1%; in experiment [6] (setting [8]), 23%; in experiment [6] (at 50.0 µM) it was 3.4%.

`O=C(Nc1ccc(Cl)c(Cl)c1)Nc1cc(Cl)ccc1Oc1ccc(Cl)cc1S(=O)(=O)O`: the growth inhibition is 52% in experiment [1] (setting [7]); 97% (active) in experiment [1] (setting [8]); 90.5% (active) in experiment [1] (at 50.0 µM); 32% in experiment [2] (setting [7]); 99% (active) in experiment [2] (setting [8]); 93.5% (active) in experiment [2] (at 50.0 µM). For the same molecule, the growth inhibition is 55% in experiment [3] (setting [7]); 99% (active) in experiment [3] (setting [8]); 93.6% (active) in experiment [3] (at 50.0 µM); 35% in experiment [4] (setting [7]); 99% (active) in experiment [4] (setting [8]); 92.2% (active) in experiment [4] (at 50.0 µM). Further, the growth inhibition in experiment [5] (setting [7]) is 43%; in experiment [5] (setting [8]) it was 99% (active); in experiment [5] (at 50.0 µM), 92.5% (active); in experiment [6] (setting [7]), 61%; in experiment [6] (setting [8]), 98% (active); in experiment [6] (at 50.0 µM) it was 91% (active).

With `CSC(=S)N/N=C/c1cccc(C)n1`, the growth inhibition in experiment [1] (setting [7]) was 13%; in experiment [1] (setting [8]) it was 71% (active); in experiment [1] (at 50.0 µM), 95.1% (active); in experiment [2] (setting [7]) it was 5%; in experiment [2] (setting [8]), 60%; in experiment [2] (at 50.0 µM), 82.1% (active). Besides, the growth inhibition in experiment [3] (setting [7]) was 3%; in experiment [3] (setting [8]), 69%; in experiment [3] (at 50.0 µM) it was 66.2%; in experiment [4] (setting [7]), -8%; in experiment [4] (setting [8]), 26%; in experiment [4] (at 50.0 µM), 67.7%. The growth inhibition was 1% in experiment [5] (setting [7]); 72% (active) in experiment [5] (setting [8]); 86.8% (active) in experiment [5] (at 50.0 µM); 30% in experiment [6] (setting [7]); 80% (active) in experiment [6] (setting [8]); 82.6% (active) in experiment [6] (at 50.0 µM).
